According to publication PMC7819943, “Rice protein-binding microarrays: a tool to detect cis-acting elements near promoter regions in rice”:
In all, about 35,000 sequences were measured (“fluorescence intensity (a.u.)”: median about 10,000, highest 2% from about 52,000 on). The entries come from a sample that favours the highest values as a whole.

Biological target: T1, OsWOX13 (Oryza sativa, UniProt Q5QMM3 1-267)
T1 sequence: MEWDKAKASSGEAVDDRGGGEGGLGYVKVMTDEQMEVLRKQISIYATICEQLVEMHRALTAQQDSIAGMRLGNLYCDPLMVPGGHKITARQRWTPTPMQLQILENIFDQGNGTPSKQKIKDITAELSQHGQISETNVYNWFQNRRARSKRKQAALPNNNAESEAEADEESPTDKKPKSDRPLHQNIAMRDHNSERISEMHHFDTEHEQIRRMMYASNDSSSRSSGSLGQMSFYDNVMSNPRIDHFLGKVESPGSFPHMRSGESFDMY
Test: protein-binding microarray (RPBM); PBS, 2% BSA, 51.3 ng/ul salmon testes DNA, 50 uM zinc acetate, 200 nM TF, 25 C, 1 h; high values mean tight binding
Conditions: protein: recombinant; tags: N-terminal polyhistidine and DsRed monomer fusion (pET32a); label: CyDye5-dUTP incorporated in the synthesized complementary strand; 3' TTTTT single-stranded linker to array surface; dsDNA, one strand shown
In short: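 Polyhistidine-tagged DsRed fusions of transcription factors, joined at the N-terminus, were expressed in E. coli BL21-CodonPlus and isolated on Ni–NTA. They were incubated at 200 nM for 1 h at 25 °C on a custom Agilent array, double-stranded and BSA-blocked, in PBS with 2% BSA, salmon testes DNA and 50 µM zinc acetate. The binding signal is per-feature fluorescence intensity (arbitrary units) read on an Axon 4000B scanner after washing.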

Sequence	binding signal
CACTTAATTTGTTAATTAAATATATTTTCCAAACAAATTTCGGAGTCACCTAGTGCAG	39100 fluorescence intensity (a.u.)
AAGAAGAATCTATCTATCTATCTATCTATCAATCTCTATACGGAGTCACCTAGTGCAG	3320 fluorescence intensity (a.u.)
TTCCAACCAATCATAACCCAATAAGAGCAAAATGGAAAACCGGAGTCACCTAGTGCAG	4060 fluorescence intensity (a.u.)
TTTAATTTACAGTTAAATTAACTTAATCTGTAAAAGGGATCGGAGTCACCTAGTGCAG	57500 fluorescence intensity (a.u.)
TTGACAGTTAATCCTAGGTCTATCTATCGCACTGAGTTTGCGGAGTCACCTAGTGCAG	12400 fluorescence intensity (a.u.)
TTGATTGTGTGCAACTGACTTTGTCCCCGTTCTATAATATCGGAGTCACCTAGTGCAG	8250 fluorescence intensity (a.u.)
ATTAATTGGTCGTGTATTAGCAAACGATATATATATCGGTCGGAGTCACCTAGTGCAG	50500 fluorescence intensity (a.u.)
TATGATATGTCAAATCCTATAATTTCTTCGTCCCAAAATGCGGAGTCACCTAGTGCAG	3440 fluorescence intensity (a.u.)
CTTAATTTAGAGTTGATTTTGGAGTTTCTTTTATCGTAGTCGGAGTCACCTAGTGCAG	39500 fluorescence intensity (a.u.)
TTAGATTGGGACAGTACGTAGGAATTGGTTGATTTCCGGGCGGAGTCACCTAGTGCAG	16300 fluorescence intensity (a.u.)
CTTTATTGATAGGATAAAATTGTTACATCGTTTACCAGATCGGAGTCACCTAGTGCAG	52600 fluorescence intensity (a.u.)
GGTCGCCGGATCGCGGGAGGGAGGGAGGGAGGGAGGGAGGCGGAGTCACCTAGTGCAG	7230 fluorescence intensity (a.u.)
CCGCTGTAGCTGATTGCCAGTGTCAGATCAAGCTGTGAATCGGAGTCACCTAGTGCAG	9800 fluorescence intensity (a.u.)
CTAAACACGTTGATGGGCCTGAATGGAGGAAGCCCATCGACGGAGTCACCTAGTGCAG	3790 fluorescence intensity (a.u.)
GCCGCCACCTTCGCCTTTATAAAGCTTACCTTTGCTACCACGGAGTCACCTAGTGCAG	64800 fluorescence intensity (a.u.)
ATTTAATTAATATGTTAATGAGCTAATCCGTTTTCGGGACCGGAGTCACCTAGTGCAG	52300 fluorescence intensity (a.u.)
TATAAATTTAGTTAAATATATATAAAGAAGTTTGACTTATCGGAGTCACCTAGTGCAG	9160 fluorescence intensity (a.u.)
TAAAACTATTTAATTACCAAACTATTCACGTGATGAGATGCGGAGTCACCTAGTGCAG	14900 fluorescence intensity (a.u.)
ATTACTTATCTGATTTACGATCCGACTTAACCACTGTATTCGGAGTCACCTAGTGCAG	4150 fluorescence intensity (a.u.)
ACACTAAATTAATGTATGCAATGTCCATTGGTAAATAACTCGGAGTCACCTAGTGCAG	14900 fluorescence intensity (a.u.)
GAACTAATCACAAATTTCCACCATACAATGCCGCTGTACTCGGAGTCACCTAGTGCAG	13300 fluorescence intensity (a.u.)

Sequence	binding signal
TGAATTACTCAATTGAATTGGTGTTATGTAATAAACTGCTCGGAGTCACCTAGTGCAG	5970 fluorescence intensity (a.u.)
ATATTTAATTATTATTTTAATAAAACTAATTTGGTAATGTCGGAGTCACCTAGTGCAG	25700 fluorescence intensity (a.u.)
TTAACAATATTTTAATGATTGCTCTTGTGCTTAGAAAATTCGGAGTCACCTAGTGCAG	5300 fluorescence intensity (a.u.)
ATAAATAGTAATTGACATTAAGAATGGGACCCACACTCTACGGAGTCACCTAGTGCAG	53000 fluorescence intensity (a.u.)
ATATGATCGTATAATTAAATGAGATCATGATTAAGTGGAGCGGAGTCACCTAGTGCAG	16400 fluorescence intensity (a.u.)
CTTCTAATTATTTGATATTAGGTCATTCTCTAATATTCACCGGAGTCACCTAGTGCAG	21400 fluorescence intensity (a.u.)
GATTATGATTTGGAGAAAATTGCATCCATAAAACATTAATCGGAGTCACCTAGTGCAG	8000 fluorescence intensity (a.u.)
TTATTTGCATTGATTTAATAGGGTTTACTCTTGCTTTGCACGGAGTCACCTAGTGCAG	7870 fluorescence intensity (a.u.)
GCCTTAATTGATTAACCGTGTAACATCTTCCTCACGCACCCGGAGTCACCTAGTGCAG	65500 fluorescence intensity (a.u.)
TTGGGAAACGGAGGAAGTAATTAATTAGTCTTTGTGGAAACGGAGTCACCTAGTGCAG	3790 fluorescence intensity (a.u.)
ACACTAATAGGTCATGTCCATTTCCATCCCATTTCCATTGCGGAGTCACCTAGTGCAG	7050 fluorescence intensity (a.u.)
ACAATTGATAGATTTGTCTGTTGCTTTGCTTTGATTCCTCCGGAGTCACCTAGTGCAG	43800 fluorescence intensity (a.u.)
CTGACTGGCTCTGATTAATTAATTGATGATCGATCGAGCGCGGAGTCACCTAGTGCAG	49800 fluorescence intensity (a.u.)
TATAAAATTGATGGTTGGAATTATAAATATTTCGATTGAACGGAGTCACCTAGTGCAG	9830 fluorescence intensity (a.u.)
TCAATTAATTAATTAATTAACTACACTTTCACACGAGTCTCGGAGTCACCTAGTGCAG	52700 fluorescence intensity (a.u.)
TAAATTGAATGGTTTTGTAAGTTGAGGGACGTCATATATCCGGAGTCACCTAGTGCAG	21500 fluorescence intensity (a.u.)
TAAATATATTGTCAAATTATATTTAATGTTTTATTTGATACGGAGTCACCTAGTGCAG	3180 fluorescence intensity (a.u.)
TAAACTGATATAAGTGCCTAAATTTGGATTGAGGGTGGTGCGGAGTCACCTAGTGCAG	8300 fluorescence intensity (a.u.)
GTTAATTTAATTGAAATTTAAATTTAAATCAATCTGCATTCGGAGTCACCTAGTGCAG	57600 fluorescence intensity (a.u.)
CACCCAATCACAATCCAACCCACGCCATTGCAACCAAATTCGGAGTCACCTAGTGCAG	4130 fluorescence intensity (a.u.)
TACTGATGAGCCACTGACGGGTGGGGCCAGTTGACTGACACGGAGTCACCTAGTGCAG	6930 fluorescence intensity (a.u.)

Sequence	binding signal
CTCAATAATTAAGTTCTTGATTAACATTGATATTACTTTCCGGAGTCACCTAGTGCAG	24600 fluorescence intensity (a.u.)
GATAGATAGATAGATACATACACACAAACATAAGTAGCTACGGAGTCACCTAGTGCAG	19100 fluorescence intensity (a.u.)
TTTTATCTCACCAATCAATTTAATTTCTTTATTTATTTTCCGGAGTCACCTAGTGCAG	6870 fluorescence intensity (a.u.)
TGTTTTACCCTGATTGCGTGAAGTGAAACTATTATTCAGGCGGAGTCACCTAGTGCAG	3550 fluorescence intensity (a.u.)
TTCGGATTGATTGTTGAGACAAATCTCGTAGAACACGGAACGGAGTCACCTAGTGCAG	62900 fluorescence intensity (a.u.)
CCAAATTACAACAAATATAATTTTACTTAATCCAAAGTAACGGAGTCACCTAGTGCAG	8310 fluorescence intensity (a.u.)
AATTGAAATAATTGGAAATTTTCATATTTATATATTAAACCGGAGTCACCTAGTGCAG	5800 fluorescence intensity (a.u.)
ATCGGAGACTGACTGAGTGAAGGTTGGTTGGTTCACACTTCGGAGTCACCTAGTGCAG	4540 fluorescence intensity (a.u.)
TTAACAATTGAAAGATCATCTCATTGGTTAATTTATTTGGCGGAGTCACCTAGTGCAG	6220 fluorescence intensity (a.u.)
GTATAATTGACAGATGAATTTCACGCAAGAGTATATTGAGCGGAGTCACCTAGTGCAG	55900 fluorescence intensity (a.u.)
TATCTCTAATTTAGTTAATTTAACTTGTTGATCGATCGCTCGGAGTCACCTAGTGCAG	21700 fluorescence intensity (a.u.)
TATGAGATATCATTTAATTATATAATAAATATAATGATGTCGGAGTCACCTAGTGCAG	4610 fluorescence intensity (a.u.)
TCAGTATGTGATTGATTGAAAACTGAAATGGTAGACATACCGGAGTCACCTAGTGCAG	53400 fluorescence intensity (a.u.)
AAGATTGGATTCGCTGCAATACCATCACTAAACTCGGCTTCGGAGTCACCTAGTGCAG	12800 fluorescence intensity (a.u.)
TTTGGGTGTTAGTGTCTTAATTAGTGTGTGAGCCCCATCCCGGAGTCACCTAGTGCAG	3790 fluorescence intensity (a.u.)
CTAATTACGTCATGATTTGACAATGTGGTGTGGTGCTACACGGAGTCACCTAGTGCAG	37500 fluorescence intensity (a.u.)
TACTGCTGGATTGAATTAATGGATCAAGACTGAATTTATCCGGAGTCACCTAGTGCAG	12100 fluorescence intensity (a.u.)
ATGTAATTTCACCATAACTATATATTATAATAAGATAAGTCGGAGTCACCTAGTGCAG	8720 fluorescence intensity (a.u.)
ATCTGTGTAGTCAATTATATTCTCCCTGGGGCCAAACGAACGGAGTCACCTAGTGCAG	4100 fluorescence intensity (a.u.)
AATTAGTAAATACTTAATTAATCATGAGAAAATGTATTGCCGGAGTCACCTAGTGCAG	3350 fluorescence intensity (a.u.)
AAGTTTCAAAATTTAAATTTTGACCGCATGCAGCTGATAACGGAGTCACCTAGTGCAG	4610 fluorescence intensity (a.u.)

Sequence	binding signal
AATTAATCATGCGTTAATGGACCGTTCCGTTTTCCGTGTTCGGAGTCACCTAGTGCAG	20900 fluorescence intensity (a.u.)
CGGCTAATTAATTTATATTTCTATATGTATTGACCCTGTTCGGAGTCACCTAGTGCAG	61100 fluorescence intensity (a.u.)
CAACTTGATTAGTAGTAGTACTAGTTTGATTTTGTCCTGGCGGAGTCACCTAGTGCAG	54200 fluorescence intensity (a.u.)
AGTTTGGATTTTGGTTGAAATTGAAGATAATGTGACTGAACGGAGTCACCTAGTGCAG	3240 fluorescence intensity (a.u.)
AATTGGCTTGGCTAATTAATTACTCCATTTGCGAACATGGCGGAGTCACCTAGTGCAG	4010 fluorescence intensity (a.u.)
TCTTTACTTAATTAATTTGATGCATGTATGCCAGGATTTGCGGAGTCACCTAGTGCAG	35800 fluorescence intensity (a.u.)
TTCAACCATAAATTGAATTGAATAGGACGGATGATGGTTACGGAGTCACCTAGTGCAG	12700 fluorescence intensity (a.u.)
AAACCTAATTAATCATGCGCAAATGGCTTTCTTGTTTTGCCGGAGTCACCTAGTGCAG	22900 fluorescence intensity (a.u.)
TAAATTAATTAATTAGGTATAAATGTAATTAAGCACATCGCGGAGTCACCTAGTGCAG	55000 fluorescence intensity (a.u.)
AAAATAAACAAATCTATCCACTAACAATTTGACATGATATCGGAGTCACCTAGTGCAG	7240 fluorescence intensity (a.u.)
CTATGTCTGTGTTTGATGATTGCAAGCTGATGTGGGATGGCGGAGTCACCTAGTGCAG	9180 fluorescence intensity (a.u.)
GTGATTGATGCCGCCTGGGTTAGTTCAACTATTGCTGCATCGGAGTCACCTAGTGCAG	55400 fluorescence intensity (a.u.)
GCAAATTGATAATTGAAACAGAATTCAGTCGTTTGTACAGCGGAGTCACCTAGTGCAG	62700 fluorescence intensity (a.u.)
ACGTAATTATAATTATTTTATTGTGAGTTGTTTTATTACTCGGAGTCACCTAGTGCAG	26500 fluorescence intensity (a.u.)
GTAATTATAATTTATTTTGTTATGAGTTGTTTTATCACTCCGGAGTCACCTAGTGCAG	6220 fluorescence intensity (a.u.)
CATTGATTTTGTTTTATTATTTTGGTTGGTGGTGCCGTGTCGGAGTCACCTAGTGCAG	39100 fluorescence intensity (a.u.)
GTAATTGATTTTCTGGCGCGATTAAGAGCTTGGTATATAGCGGAGTCACCTAGTGCAG	59200 fluorescence intensity (a.u.)
GCTCCTGATTTGCCTGATCAGATCAACAGATTAGCATGATCGGAGTCACCTAGTGCAG	23600 fluorescence intensity (a.u.)
TTACGATGATATATAATTGGACGGAAGCAGCGATCATGCTCGGAGTCACCTAGTGCAG	14100 fluorescence intensity (a.u.)
ATCGTGATTGATGGCATTGGTATAGATTTCGAGCATTGGCCGGAGTCACCTAGTGCAG	63900 fluorescence intensity (a.u.)
AAAAGGATATGATTTGAAATGGCATTAAAGTGAATAGGCCCGGAGTCACCTAGTGCAG	4540 fluorescence intensity (a.u.)
